# Results filed as inconclusive are left out. The source made the active and inactive calls. Unless noted, calls follow the shape of the dose curve; as a rule, active = well fitted inhibition curve with a large enough effect; inconclusive = small, poorly fitted or top-dose-only effect; inactive = no such curve, though single readings can be large or run the other way.
# Assay: High-throughput drug toxicity screening in the BPDCN cell line Cal-1 (AID 1224825; call rule not given here;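 also: cells exposed to compounds for 48 h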)
# Conditions: Cal-1 BPDCN cell viability, qHTS; at 45.8 µM (top of the series) unless noted
# Outline: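 Viability of the BPDCN line Cal-1 is measured as ATP-based luminescence (CellTiter-Glo) following 48 h incubation with compounds. Percent activity uses DMSO-treated wells as 100% and 9.2 uM bortezomib as 0%.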
row,Structure (SMILES),viability (% of control) [%]
1,CC(=O)OCC(=O)[C@@]1(O)CC[C@H]2[C@@H]3CCC4=CC(=O)C=C[C@]4(C)[C@@H]3[C@@H](O)C[C@@]21C,58.1
2,C[C@]12CCC3=C4CCC(=O)C=C4CC[C@@H]3[C@H]1CC[C@@]2(O)CC#N,107
3,CC(O)=C(C#N)C(=O)Nc1ccc(C(F)(F)F)cc1,81.4

# Assay: qHTS assay for measurement of the activity of small molecule inhibitors on Zika virus induced Caspase-3 activity in human iPSC derived neural progenitor cells (hNPCs) (AID 1224857); also: nearly all actives have a fitted effect of over 65% in size; also: potency is read from the fitted curve at half-maximal effect; as to activity change, negative = inhibition: % of control where 0% means no effect
# Conditions: hNPCs ZIKV-induced caspase-3/7, Caspase-Glo luminescence, 6 h; series mostly up to 45.7 µM; activity change, negative = inhibition: at the top concentration
# Outline: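 Quantitative HTS format: human iPSC neural progenitors, 1 h compound pretreatment, ZIKV 2 FFU/cell for 6 h at 37 C. Percent inhibition derived from luminescent caspase-3/7 signal between uninfected and infected controls.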
Structure (SMILES),"activity change, negative = inhibition",Potency
CCCCc1ccc(NS(=O)(=O)c2ccc(C)c(C(=O)N3CCN(c4cccc(C)c4C)CC3)c2)cc1,33.7% (inactive),
Cc1cccc2c1CC[C@H](CN1CCC(c3c(Cl)cccc3Cl)CC1)C[C@@H]2O,46.7% (inactive),
CC[C@]1(O)C[C@H]2CN(CCC3=c4ccccc4=N[C]3[C@@](C(=O)OC)(c3cc4c(cc3OC)N(C)[C@H]3[C@@](O)(C(N)=O)[C@H](O)[C@]5(CC)C=CCN6CC[C@]43[C@@H]65)C2)C1,-11.5% (inactive),
O=c1[nH]c(=O)n([C@H]2C[C@@H](O)[C@@H](CO)O2)cc1I,28.4% (inactive),
Cc1nc(NC(=O)N2CCC[C@@H]2C(N)=O)sc1-c1csc(C(C)(C)C)n1,21.5% (inactive),
O=C(Nc1ccc(OC(F)(F)F)cc1)c1sccc1NCc1ccnc2ccccc12,,5.9 µM (active)
O=C1CN2Cc3c(ccc(Cl)c3Cl)N=C2N1,-5.14% (inactive),
Cc1c(C(=O)Nc2ccc(N3C[C@@H](C)O[C@@H](C)C3)nc2)cccc1-c1ccc(OC(F)(F)F)cc1,-6.33% (inactive),
CC(C)C[C@@H](C(=O)N[C@H](C(=O)OC1CCCC1)c1ccccc1)[C@H](O)C(=O)NO,-8.39% (inactive),
NCC1CCC(C(=O)O)CC1 (stereo unspecified),108% (inactive),
CN(C)CCN(C)C(=O)c1ccc(NC(=O)Nc2ccc(-c3nc(N4CCOCC4)c4ccn(CC(F)(F)F)c4n3)cc2)cc1,103% (inactive),
CC(=O)OCC(=O)[C@@]1(O)CC[C@H]2[C@@H]3CCC4=CC(=O)C=C[C@]4(C)[C@@H]3[C@@H](O)C[C@@]21C,-19.6% (inactive),
CCOC(=O)c1c(CSc2ccccc2)n(C)c2cc(Br)c(O)c(CN(C)C)c12,17.2% (inactive),
CCc1cc(-c2n[nH]c(C)c2-c2ccc3c(c2)OCCO3)c(O)cc1O,-5.89% (inactive),
CC(=O)NCCC(=O)N[C@@H](CCC(N)=O)C(=O)N[C@@H](CO)C(=O)N[C@@H](CCC(N)=O)C(=O)N[C@@H](CCC(N)=O)C(=O)N[C@H](C(=O)N[C@@H](Cc1ccccc1)C(=O)N[C@]1(C)CCCCCCC=CCCC[C@@](C)(C(=O)N[C@@H](CCC(N)=O)C(=O)N[C@@H](CC(N)=O)C(N)=O)NC(=O)[C@H](CC(C)C)NC(=O)[C@H](CC(C)C)NC(=O)[C@@H](CCCNC(=N)N)NC(=O)[C@H](Cc2c[nH]c3ccccc23)NC(=O)[C@H](CC(C)C)NC(=O)[C@H](CC(N)=O)NC1=O)[C@H](C)O,-29.3% (inactive),
Cc1ccccc1C(C(=O)NC1CCCCC1)N(C(=O)CNc1ccc(C#N)cc1)c1cccc(F)c1 (stereo unspecified),37.6% (inactive),
CC[C@H]1OC(=O)[C@H](C)[C@@H](O[C@H]2C[C@@](C)(OC)[C@@H](O)[C@H](C)O2)[C@H](C)[C@@H](O[C@@H]2O[C@H](C)C[C@H](N(C)C)[C@H]2O)[C@](C)(O)C[C@H](C)C(=NOCOCCOC)[C@H](C)[C@@H](O)[C@]1(C)O,-8.76% (inactive),
COc1ccc(CCC(=O)Nc2nc3ccc(Cl)cc3s2)cc1OC,-16.9% (inactive),
COc1ccc(Cn2ccc3ccc(C(=O)NO)cc32)cc1,34.7% (inactive),
O=C(O)CCC=CCC[C@@H]1[C@H](N2CCCCC2)[C@@H](O)C[C@@H]1OCc1ccc(-c2ccccc2)cc1,10.1% (inactive),
C[C@H](CCC(=O)O)[C@H]1CC[C@H]2[C@H]3[C@@H](CC[C@]12C)[C@@]1(C)CC[C@@H](O)C[C@H]1C[C@@H]3O,16.4% (inactive),
O=C(CO)N1CCC(c2[nH]nc(-c3ccc(Cl)cc3)c2-c2ccncn2)CC1,12.5% (inactive),
O=C(Nc1ncc(SCCN2CCCC2)s1)[C@]1(c2ccc(S(=O)(=O)C3CC3)cc2)C[C@@H]1C1CCCCC1,-2.31% (inactive),
CCOC(=O)[C@@H](N)CCC(=O)N[C@@H](CSCc1ccccc1)C(=O)N[C@@H](C(=O)OCC)c1ccccc1,26% (inactive),
N#CC(=C1Nc2ccccc2S1)c1ccnc(OCc2ccc(CN3CCOCC3)cc2)n1,1.67% (inactive),
C[C@]12CCC3=C4CCC(=O)C=C4CC[C@@H]3[C@H]1CC[C@@]2(O)CC#N,-32.2% (inactive),
Cc1ccc(S(=O)(=O)Nc2nc3ccccc3nc2Nc2ccc3nsnc3c2)cc1,0.0368% [at 20.5 µM] (inactive),
CC1=C(CC(=O)O)c2cc(F)ccc2C1=Cc1ccc(S(C)=O)cc1 (stereo unspecified),21.5% (inactive),

# From PubChem BioAssay (NCATS)
